The results in this text go back to PMC7862700, “An all-to-all approach to the identification of sequence-specific readers for epigenetic DNA modifications on cytosine”.

Assay in all cases: DAPPL (digital affinity profiling via proximity ligation, sequencing); 10 mM Tris-HCl pH 7.5, 50 mM NaCl, 1 mM DTT, 4% glycerol, room temperature, 30 min; GST-TFs on glutathione beads, 16-mer random dsDNA library, 0.1% formaldehyde crosslink after washing; high values mean tight binding
In one test the target is T1, FEV (Homo sapiens, UniProt Q99581 1-238).
T1 sequence: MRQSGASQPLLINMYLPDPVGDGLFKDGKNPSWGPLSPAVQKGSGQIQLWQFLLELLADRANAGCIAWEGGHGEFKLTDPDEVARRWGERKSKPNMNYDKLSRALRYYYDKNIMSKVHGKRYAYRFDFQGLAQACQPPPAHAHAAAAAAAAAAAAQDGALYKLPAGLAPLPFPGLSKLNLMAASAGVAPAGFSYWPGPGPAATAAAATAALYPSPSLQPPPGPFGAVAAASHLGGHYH
The settings on record: protein: recombinant; tags: N-terminal GST; dsDNA, one strand shown. Summed up: (§1)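 Binding signal is each hexamer's read frequency for a factor divided by its frequency in the tag-only sample. The factors were GST-fused human transcription factors from yeast, captured on glutathione beads, DNA-barcoded and pooled with that sample. Pools were incubated with 200 nmole of a random double-stranded 16-mer DNA library in Tris/NaCl/DTT/glycerol buffer at room temperature for 30 min, then washed, crosslinked with 0.1% formaldehyde, proximity-ligated with BsaI/T4 ligase (1 h, 37 °C), PCR-amplified and sequenced on an Illumina NextSeq500.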

The next test has as its target ETV5 (Homo sapiens, UniProt P41161 1-510). The note with it: protein: recombinant; tags: N-terminal GST; dsDNA, one strand shown. The procedure, abridged:
as §1

The next test deals with HSF1 (Homo sapiens, UniProt Q00613 1-529). The settings on record: protein: recombinant; tags: N-terminal GST; chain copies: 3; dsDNA, one strand shown. The procedure, abridged:
as §1

The target of a further test is T2, SPIC (Homo sapiens, UniProt Q8N5J4 1-248).
T2 sequence: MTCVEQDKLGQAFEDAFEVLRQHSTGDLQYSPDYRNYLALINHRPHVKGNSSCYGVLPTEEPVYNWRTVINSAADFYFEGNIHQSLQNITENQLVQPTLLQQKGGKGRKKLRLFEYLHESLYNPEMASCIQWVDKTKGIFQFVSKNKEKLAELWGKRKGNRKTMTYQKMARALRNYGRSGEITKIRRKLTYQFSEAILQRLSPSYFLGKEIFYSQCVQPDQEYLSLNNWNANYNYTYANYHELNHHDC
The settings on record: protein: recombinant; tags: N-terminal GST; dsDNA, one strand shown. The procedure, abridged:
as §1

The next test addresses ELF4 (Homo sapiens, UniProt Q99607 1-663). The note with it: protein: recombinant; tags: N-terminal GST; dsDNA, one strand shown. Summed up:
as §1

For a further test, the target named is T3, ELK4 (Homo sapiens, UniProt P28324-2 1-405).
T3 sequence: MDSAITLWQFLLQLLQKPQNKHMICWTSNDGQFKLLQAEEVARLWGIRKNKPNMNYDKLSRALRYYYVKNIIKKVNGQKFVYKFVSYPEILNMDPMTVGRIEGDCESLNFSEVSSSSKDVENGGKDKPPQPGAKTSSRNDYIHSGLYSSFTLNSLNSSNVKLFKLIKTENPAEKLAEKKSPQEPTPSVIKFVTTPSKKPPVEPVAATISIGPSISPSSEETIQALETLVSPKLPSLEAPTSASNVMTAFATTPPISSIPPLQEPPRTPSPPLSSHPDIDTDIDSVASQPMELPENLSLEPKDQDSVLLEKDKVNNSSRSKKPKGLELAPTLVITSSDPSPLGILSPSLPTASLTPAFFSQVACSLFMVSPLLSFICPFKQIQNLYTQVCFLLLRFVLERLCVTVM
The settings on record: protein: recombinant; tags: N-terminal GST; dsDNA, one strand shown. The procedure, abridged:
as §1

The target in a further test is T4, ETV2 (Homo sapiens, UniProt O00321 1-342).
T4 sequence: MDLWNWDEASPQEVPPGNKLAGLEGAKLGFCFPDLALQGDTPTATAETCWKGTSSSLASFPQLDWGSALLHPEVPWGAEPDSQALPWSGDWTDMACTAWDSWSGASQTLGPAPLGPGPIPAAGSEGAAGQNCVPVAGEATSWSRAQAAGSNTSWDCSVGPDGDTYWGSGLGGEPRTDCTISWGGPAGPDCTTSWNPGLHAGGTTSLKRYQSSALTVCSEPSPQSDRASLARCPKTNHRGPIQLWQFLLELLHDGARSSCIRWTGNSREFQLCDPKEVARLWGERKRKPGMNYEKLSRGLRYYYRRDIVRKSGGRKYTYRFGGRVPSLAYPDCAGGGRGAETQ
The note with it: protein: recombinant; tags: N-terminal GST; dsDNA, one strand shown. Summed up: as §1

Another test has as its target T5, ELF3 (Homo sapiens, UniProt P78545 1-371).
T5 sequence: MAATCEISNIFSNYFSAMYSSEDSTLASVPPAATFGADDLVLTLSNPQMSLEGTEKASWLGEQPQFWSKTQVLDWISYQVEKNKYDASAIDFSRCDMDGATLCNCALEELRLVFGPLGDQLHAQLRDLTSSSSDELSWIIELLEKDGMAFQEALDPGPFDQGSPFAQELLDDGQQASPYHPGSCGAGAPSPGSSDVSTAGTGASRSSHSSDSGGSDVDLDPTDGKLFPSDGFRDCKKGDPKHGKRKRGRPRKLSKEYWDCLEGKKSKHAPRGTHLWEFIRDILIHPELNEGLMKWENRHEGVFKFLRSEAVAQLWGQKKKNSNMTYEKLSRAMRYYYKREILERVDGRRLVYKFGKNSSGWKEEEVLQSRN
The settings on record: protein: recombinant; tags: N-terminal GST; dsDNA, one strand shown. The procedure, abridged:
as §1

For the next test, the target named is CRX (Homo sapiens, UniProt O43186 1-299). The note with it: protein: recombinant; tags: N-terminal GST; dsDNA, one strand shown. The procedure, abridged: as §1
Sequence of CRX (O43186 whole entry): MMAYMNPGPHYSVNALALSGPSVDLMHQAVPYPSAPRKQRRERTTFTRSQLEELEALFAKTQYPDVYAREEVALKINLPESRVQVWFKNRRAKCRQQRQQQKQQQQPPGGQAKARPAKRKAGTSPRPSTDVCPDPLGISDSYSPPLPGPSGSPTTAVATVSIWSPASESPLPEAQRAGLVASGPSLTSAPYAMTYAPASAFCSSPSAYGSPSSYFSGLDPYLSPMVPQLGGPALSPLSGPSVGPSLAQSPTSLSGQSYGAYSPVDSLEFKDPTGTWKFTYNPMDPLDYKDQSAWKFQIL
The next test deals with ETV1 (Homo sapiens, UniProt P50549 1-477). The settings on record: protein: recombinant; tags: N-terminal GST; dsDNA, one strand shown. The procedure, abridged: as §1
Sequence of ETV1 (P50549 whole entry): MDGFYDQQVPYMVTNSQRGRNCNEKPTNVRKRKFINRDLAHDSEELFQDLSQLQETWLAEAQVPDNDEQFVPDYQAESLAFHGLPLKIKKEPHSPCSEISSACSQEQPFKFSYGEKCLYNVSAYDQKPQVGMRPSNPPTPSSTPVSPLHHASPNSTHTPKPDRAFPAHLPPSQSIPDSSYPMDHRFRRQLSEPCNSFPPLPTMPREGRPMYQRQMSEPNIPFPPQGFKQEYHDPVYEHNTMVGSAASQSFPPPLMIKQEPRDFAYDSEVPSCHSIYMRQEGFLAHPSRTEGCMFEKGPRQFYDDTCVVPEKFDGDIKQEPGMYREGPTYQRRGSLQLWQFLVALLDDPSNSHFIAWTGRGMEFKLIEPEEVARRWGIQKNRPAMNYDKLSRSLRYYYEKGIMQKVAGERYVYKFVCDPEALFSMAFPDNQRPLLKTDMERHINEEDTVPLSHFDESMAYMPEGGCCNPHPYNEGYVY
For another test, the target named is T6, ERF (Homo sapiens, UniProt P50548 1-548).
T6 sequence: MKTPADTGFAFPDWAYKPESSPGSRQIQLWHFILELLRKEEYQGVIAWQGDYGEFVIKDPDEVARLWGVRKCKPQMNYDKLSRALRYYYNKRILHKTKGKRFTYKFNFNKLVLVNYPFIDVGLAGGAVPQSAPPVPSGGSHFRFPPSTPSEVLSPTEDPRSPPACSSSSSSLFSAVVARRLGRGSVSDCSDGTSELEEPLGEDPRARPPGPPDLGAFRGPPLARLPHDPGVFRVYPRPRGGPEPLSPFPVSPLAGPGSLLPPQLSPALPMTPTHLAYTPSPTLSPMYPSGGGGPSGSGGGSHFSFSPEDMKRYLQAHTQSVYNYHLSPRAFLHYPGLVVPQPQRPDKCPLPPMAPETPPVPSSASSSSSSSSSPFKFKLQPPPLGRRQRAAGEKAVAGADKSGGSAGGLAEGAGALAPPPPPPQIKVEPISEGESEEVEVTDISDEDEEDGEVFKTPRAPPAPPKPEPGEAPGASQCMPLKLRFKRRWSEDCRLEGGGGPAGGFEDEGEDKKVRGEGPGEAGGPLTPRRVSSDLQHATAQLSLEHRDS
The note with it: protein: recombinant; tags: N-terminal GST; dsDNA, one strand shown. The procedure, abridged: as §1

In another test the target is T7, ETV3L (Homo sapiens, UniProt Q6ZN32 1-361).
T7 sequence: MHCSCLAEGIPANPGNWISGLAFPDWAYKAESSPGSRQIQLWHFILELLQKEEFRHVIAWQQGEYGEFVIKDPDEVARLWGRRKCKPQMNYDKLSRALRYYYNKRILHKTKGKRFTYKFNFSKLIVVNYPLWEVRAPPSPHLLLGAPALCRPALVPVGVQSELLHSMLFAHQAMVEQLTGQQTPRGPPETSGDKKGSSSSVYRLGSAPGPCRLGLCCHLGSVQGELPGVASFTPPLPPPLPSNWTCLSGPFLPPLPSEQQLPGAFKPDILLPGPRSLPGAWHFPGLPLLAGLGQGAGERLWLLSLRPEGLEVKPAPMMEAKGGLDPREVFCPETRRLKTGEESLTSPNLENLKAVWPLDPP
The note with it: protein: recombinant; tags: N-terminal GST; dsDNA, one strand shown. The procedure, abridged: as §1

The target in another test is T8, ETS2 (Homo sapiens, UniProt P15036 1-469).
T8 sequence: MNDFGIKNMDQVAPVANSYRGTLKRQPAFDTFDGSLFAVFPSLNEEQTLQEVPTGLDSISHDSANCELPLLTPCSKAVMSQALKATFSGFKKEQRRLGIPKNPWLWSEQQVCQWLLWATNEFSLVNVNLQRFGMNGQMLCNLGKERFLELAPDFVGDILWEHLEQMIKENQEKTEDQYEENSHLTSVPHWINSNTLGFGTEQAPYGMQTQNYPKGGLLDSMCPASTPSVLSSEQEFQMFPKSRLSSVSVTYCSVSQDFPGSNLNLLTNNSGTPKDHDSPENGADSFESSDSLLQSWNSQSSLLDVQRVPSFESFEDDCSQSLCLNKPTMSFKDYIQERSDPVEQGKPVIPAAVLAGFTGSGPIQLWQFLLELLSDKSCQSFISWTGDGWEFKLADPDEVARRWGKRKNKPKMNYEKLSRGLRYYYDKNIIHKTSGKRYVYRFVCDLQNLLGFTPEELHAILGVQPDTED
The settings on record: protein: recombinant; tags: N-terminal GST; dsDNA, one strand shown. Summed up:
as §1

A further test deals with T9, SPDEF (Homo sapiens, UniProt O95238 1-335).
T9 sequence: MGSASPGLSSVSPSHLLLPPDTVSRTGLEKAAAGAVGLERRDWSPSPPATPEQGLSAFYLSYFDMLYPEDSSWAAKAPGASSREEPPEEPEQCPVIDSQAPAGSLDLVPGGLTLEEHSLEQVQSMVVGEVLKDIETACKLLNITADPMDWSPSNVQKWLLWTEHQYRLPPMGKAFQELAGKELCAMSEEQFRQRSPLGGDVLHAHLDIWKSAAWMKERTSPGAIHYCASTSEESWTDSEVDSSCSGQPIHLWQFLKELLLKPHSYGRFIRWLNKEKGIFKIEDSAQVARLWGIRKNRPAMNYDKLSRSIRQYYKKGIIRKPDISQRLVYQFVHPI
The note with it: protein: recombinant; tags: N-terminal GST; dsDNA, one strand shown. Summed up: as §1

A further test deals with T10, ETV7 (Homo sapiens, UniProt Q9Y603 1-341).
T10 sequence: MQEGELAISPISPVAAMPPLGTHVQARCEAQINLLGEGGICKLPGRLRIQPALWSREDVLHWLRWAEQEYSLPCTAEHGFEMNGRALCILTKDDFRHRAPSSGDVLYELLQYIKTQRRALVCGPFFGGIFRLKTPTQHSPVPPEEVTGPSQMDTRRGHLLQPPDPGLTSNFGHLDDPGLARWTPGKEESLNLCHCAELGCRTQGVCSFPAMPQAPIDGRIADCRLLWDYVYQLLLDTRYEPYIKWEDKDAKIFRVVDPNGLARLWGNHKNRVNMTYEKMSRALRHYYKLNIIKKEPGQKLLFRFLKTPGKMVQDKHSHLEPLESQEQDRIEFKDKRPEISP
The settings on record: protein: recombinant; tags: N-terminal GST; dsDNA, one strand shown. Summed up:
as §1

The next test has as its target T11, ELF5 (Homo sapiens, UniProt Q9UKW6-2 1-255).
T11 sequence: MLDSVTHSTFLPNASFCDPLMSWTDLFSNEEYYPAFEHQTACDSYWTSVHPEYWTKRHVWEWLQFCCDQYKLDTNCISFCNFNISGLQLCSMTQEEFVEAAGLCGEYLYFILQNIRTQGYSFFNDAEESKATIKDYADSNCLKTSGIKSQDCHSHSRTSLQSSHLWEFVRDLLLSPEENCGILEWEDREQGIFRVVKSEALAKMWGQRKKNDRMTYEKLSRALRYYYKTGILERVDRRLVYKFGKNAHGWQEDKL
The settings on record: protein: recombinant; tags: N-terminal GST; dsDNA, one strand shown. Summed up: as §1

The next test concerns the target T12, ETV3 (Homo sapiens, UniProt P41162-2 1-143).
T12 sequence: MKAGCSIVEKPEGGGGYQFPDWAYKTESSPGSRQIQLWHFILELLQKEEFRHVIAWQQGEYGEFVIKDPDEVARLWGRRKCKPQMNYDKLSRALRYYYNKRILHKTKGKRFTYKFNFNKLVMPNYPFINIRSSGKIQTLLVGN
The note with it: protein: recombinant; tags: N-terminal GST; dsDNA, one strand shown. The procedure, abridged: as §1

A further test has as its target ETV6 (Homo sapiens, UniProt P41212 1-452). The note with it: protein: recombinant; tags: N-terminal GST; dsDNA, one strand shown. Summed up:
as §1

Sequence of ELF4 (Q99607 whole entry): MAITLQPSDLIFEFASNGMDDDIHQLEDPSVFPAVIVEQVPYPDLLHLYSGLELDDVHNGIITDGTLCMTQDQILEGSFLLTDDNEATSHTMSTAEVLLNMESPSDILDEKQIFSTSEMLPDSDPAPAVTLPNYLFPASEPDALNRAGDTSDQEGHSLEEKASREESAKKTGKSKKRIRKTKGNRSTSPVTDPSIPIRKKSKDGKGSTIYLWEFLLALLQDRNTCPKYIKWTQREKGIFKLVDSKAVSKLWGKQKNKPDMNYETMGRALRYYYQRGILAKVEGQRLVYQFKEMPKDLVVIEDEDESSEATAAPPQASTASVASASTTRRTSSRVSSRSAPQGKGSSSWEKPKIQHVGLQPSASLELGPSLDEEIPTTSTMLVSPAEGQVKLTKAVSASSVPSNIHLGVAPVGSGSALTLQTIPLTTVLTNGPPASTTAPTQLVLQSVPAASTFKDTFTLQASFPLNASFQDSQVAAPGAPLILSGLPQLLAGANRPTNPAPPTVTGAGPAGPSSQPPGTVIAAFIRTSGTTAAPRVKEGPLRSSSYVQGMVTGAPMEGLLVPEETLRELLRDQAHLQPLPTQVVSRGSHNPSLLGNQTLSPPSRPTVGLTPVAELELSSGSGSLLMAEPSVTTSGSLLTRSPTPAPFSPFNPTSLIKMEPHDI
Sequence of HSF1 (Q00613 whole entry): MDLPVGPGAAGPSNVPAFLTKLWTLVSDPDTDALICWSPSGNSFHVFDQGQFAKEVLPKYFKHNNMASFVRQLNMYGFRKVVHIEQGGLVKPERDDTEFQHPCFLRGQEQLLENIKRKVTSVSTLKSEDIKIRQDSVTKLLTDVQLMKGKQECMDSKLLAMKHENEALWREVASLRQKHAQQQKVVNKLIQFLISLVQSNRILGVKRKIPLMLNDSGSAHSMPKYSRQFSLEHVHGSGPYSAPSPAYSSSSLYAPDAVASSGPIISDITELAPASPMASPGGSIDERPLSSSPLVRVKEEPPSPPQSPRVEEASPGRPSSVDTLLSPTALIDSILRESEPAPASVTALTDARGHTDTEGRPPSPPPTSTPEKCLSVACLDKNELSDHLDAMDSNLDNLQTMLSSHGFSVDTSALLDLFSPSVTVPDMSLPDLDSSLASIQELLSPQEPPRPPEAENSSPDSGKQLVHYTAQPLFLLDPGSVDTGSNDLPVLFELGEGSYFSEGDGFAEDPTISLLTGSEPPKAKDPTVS
Sequence of ETV5 (P41161 whole entry): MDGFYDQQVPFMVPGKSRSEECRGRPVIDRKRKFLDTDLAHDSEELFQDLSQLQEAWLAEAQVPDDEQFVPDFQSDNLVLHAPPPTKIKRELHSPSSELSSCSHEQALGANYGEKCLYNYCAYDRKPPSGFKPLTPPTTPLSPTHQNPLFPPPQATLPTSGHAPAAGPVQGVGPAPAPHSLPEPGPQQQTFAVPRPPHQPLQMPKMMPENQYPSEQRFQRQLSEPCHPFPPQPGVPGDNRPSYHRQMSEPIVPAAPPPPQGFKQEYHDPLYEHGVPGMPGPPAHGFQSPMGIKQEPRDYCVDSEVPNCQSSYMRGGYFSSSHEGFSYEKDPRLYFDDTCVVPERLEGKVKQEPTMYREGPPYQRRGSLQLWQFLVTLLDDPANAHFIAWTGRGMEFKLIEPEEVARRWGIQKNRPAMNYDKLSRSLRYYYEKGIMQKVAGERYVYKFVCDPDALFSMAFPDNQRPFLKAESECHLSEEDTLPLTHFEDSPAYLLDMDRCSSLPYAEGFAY
Sequence of ETV6 (P41212 whole entry): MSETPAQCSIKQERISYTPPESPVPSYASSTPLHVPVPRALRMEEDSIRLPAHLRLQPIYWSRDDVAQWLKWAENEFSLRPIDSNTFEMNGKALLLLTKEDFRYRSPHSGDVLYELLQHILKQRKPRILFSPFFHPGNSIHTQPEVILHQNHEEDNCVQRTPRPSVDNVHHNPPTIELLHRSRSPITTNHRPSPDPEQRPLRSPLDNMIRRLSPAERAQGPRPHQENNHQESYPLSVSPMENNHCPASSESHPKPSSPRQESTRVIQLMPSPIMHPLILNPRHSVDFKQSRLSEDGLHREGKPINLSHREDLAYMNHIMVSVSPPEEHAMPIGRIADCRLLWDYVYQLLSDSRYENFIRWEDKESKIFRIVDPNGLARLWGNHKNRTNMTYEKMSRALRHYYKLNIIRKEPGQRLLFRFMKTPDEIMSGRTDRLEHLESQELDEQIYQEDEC

With CGCTTT, the binding signal in the test with FEV was 1.18 fold enrichment (6-mer frequency, TF over GST control); with ETV5 it was 1.21 fold enrichment (6-mer frequency, TF over GST control); in the test with HSF1, 1.11 fold enrichment (6-mer frequency, TF over GST control); with SPIC, 1.17 fold enrichment (6-mer frequency, TF over GST control); in the test with ELF4 it was 1.31 fold enrichment (6-mer frequency, TF over GST control); with ELK4, 1.17 fold enrichment (6-mer frequency, TF over GST control). For the same sequence, the binding signal with ETV2 was 1.09 fold enrichment (6-mer frequency, TF over GST control); with ELF3 it was 1.22 fold enrichment (6-mer frequency, TF over GST control); with CRX, 1.37 fold enrichment (6-mer frequency, TF over GST control); in the test with ETV1, 1.4 fold enrichment (6-mer frequency, TF over GST control); with ERF it was 1.24 fold enrichment (6-mer frequency, TF over GST control); in the test with ETV3L it was 1.26 fold enrichment (6-mer frequency, TF over GST control). Further, the binding signal is 1.36 fold enrichment (6-mer frequency, TF over GST control) with ETS2; 1.2 fold enrichment (6-mer frequency, TF over GST control) with SPDEF; 1.4 fold enrichment (6-mer frequency, TF over GST control) in the test with ETV7; 1.25 fold enrichment (6-mer frequency, TF over GST control) in the test with ELF5; 1.3 fold enrichment (6-mer frequency, TF over GST control) with ETV3; 1.31 fold enrichment (6-mer frequency, TF over GST control) in the test with ETV6.
